Screening data (PubChem)
HUVEC tox IL1B: HUVEC cytotoxicity counter-screen, IL-1B stimulated | HUVEC cell count loss, Hoechst imaging | AID 845 | 94,000 compounds, 0.41% hits | cell count reduction, % at 2 µM;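 active means cell count reduction more than 3 SD above the screen-wide mean, cut at about 70% in these data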
VCAM1 TNFa inh: reduces TNF alpha induced VCAM1 expression in HUVEC; AID 802; 95,000 compounds, 0.48% hits; inhibition, % at 2 µM; HUVEC TNFa-induced VCAM-1 immunofluorescence, high-content imaging;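 active means inhibition above the batch mean plus 3 SD, with images confirmed as a hit by eye, cut at about 37% in these data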
IL1B NFkB inh: blocks IL-1B driven NFkB nuclear translocation in HUVEC cells; HUVEC IL-1B NFkB p65 nuclear translocation imaging; inhibition, % at 2 µM; 94,000 compounds, 0.43% hits;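 active means inhibition above about 30% together with a positive call from visual inspection of the well image, limit read from the data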;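 further: nuclear over cytoplasmic p65 intensity ratio measured by imaging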
HUVEC tox TNFa: HUVEC cytotoxicity counter-screen, TNF alpha stimulated. HUVEC TNFalpha-stimulated, Hoechst cell count, imaging. cell count reduction, % at 2 µM. 93,000 compounds, 0.17% hits;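 active means cell count reduction exceeding the screen mean by over 5 SD, scaled to untreated wells per plate, cut at about 78% in these data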;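 further: cells counted after 24 h of TNF alpha exposure following the 1 h pretreatment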
E-sel TNF inh: TNF alpha driven E-selectin expression inhibition; HUVEC TNFa-induced E-selectin immunofluorescence, high content; AID 1246; inhibition, % at 2 µM; 120,000 compounds, 0.71% hits;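 active means inhibition above the batch mean plus 3 SD, and confirmed as a hit on visual image review, cut at about 43% in these data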
NFkB transloc pot: enhances IL-1B driven NFkB nuclear translocation | AID 819 | 94,000 compounds, 0.3% hits | activation, % at 2 µM | HUVEC IL-1B NFkB p65 nuclear translocation imaging;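 active means activation above 40%, about the mean plus 3 SD, also judged a hit on visual image review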;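 further: percent activation is computed from the nuclear over cytoplasmic p65 intensity ratio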
Of the large screens only hits and unclear results are named; the others gave an inactive call. Only some compounds are listed: those with a hit (about 1.7% of all), similar ones and a draw of the others.

CCc1ccc(OCc2nnc(SCC(=O)NCc3ccco3)o2)cc1	none (no result: E-sel TNF inh)
C=CCn1c(Br)nc2c1c(=O)n(C)c(=O)n2C	NFkB transloc pot 49
O=C(NCc1cn2ccccc2n1)c1ccc(Br)o1	IL1B NFkB inh 32 (no result: E-sel TNF inh)
Cc1ccsc1C(C(=O)NC1CCCCC1)N(C(=O)c1csnn1)C1CC1 (stereo unspecified)	none
CCn1c(SCC(=O)c2ccccc2)nnc1-c1cnccn1	none (no result: HUVEC tox TNFa)
CCOc1ccc(-c2nnc3sc(COc4ccc(Cl)cc4)nn23)cc1	none
CCN=c1sc2ccccc2n1CC(O)COc1ccccc1 (stereo unspecified)	none
COc1cc(-c2nc(-c3ccc(NC(=O)c4ccc(Br)o4)cc3)no2)cc(OC)c1OC	none
CCN(CC)c1ccc(-c2nn3c(-c4ccccc4OC)nnc3s2)cc1	HUVEC tox IL1B 71.0, VCAM1 TNFa inh 97.3
COc1ccc2c(c1)SC1=NCCS(=O)(=O)N12	HUVEC tox TNFa 79.6 (no result: E-sel TNF inh)
CCN(CC)c1ccc2c(Cl)c(Br)c(=O)oc2c1	E-sel TNF inh 96.1
CC1(C)CC(=O)c2cnc(NC(=O)CCc3ccccc3)nc2C1	none
CC(C)Oc1ccc(C(=O)Nc2nnc(SCC(=O)N3CCOCC3)s2)cc1	none (no result: HUVEC tox IL1B, VCAM1 TNFa inh, IL1B NFkB inh, HUVEC tox TNFa, NFkB transloc pot)
CCN(CC)S(=O)(=O)c1ccc(N(C)Cc2cccnc2)nc1	none
COC(=O)c1ccc(CSc2nnc3ccccn23)o1	NFkB transloc pot 152.0
Cc1c(/C(O)=C2/C(=O)C(=O)N(CCN3CCOCC3)C2c2cccnc2)cnn1-c1ccccc1 (stereo unspecified)	NFkB transloc pot 59.6
COc1ccccc1NC(=O)C(CCS(C)(=O)=O)N1C(=O)c2ccccc2C1=O (stereo unspecified)	NFkB transloc pot 42.4
Cc1ccc(Cn2nnc3c(=O)n(CC(=O)NCc4ccccc4)cnc32)cc1	none (no result: HUVEC tox IL1B, VCAM1 TNFa inh, IL1B NFkB inh, HUVEC tox TNFa, NFkB transloc pot)
O=C(CSc1ccccn1)N/N=C/c1ccccc1[N+](=O)[O-]	E-sel TNF inh 62 (no result: HUVEC tox IL1B, VCAM1 TNFa inh, IL1B NFkB inh, HUVEC tox TNFa, NFkB transloc pot)
CCCn1c(N)cc(=O)n(C)c1=O	none (no result: HUVEC tox IL1B, VCAM1 TNFa inh, IL1B NFkB inh, HUVEC tox TNFa, NFkB transloc pot)
C=CCn1c(SCC(=O)NC)nc2sc3c(c2c1=O)CCC3	E-sel TNF inh 80.4
O=C(N/C(=C\c1ccc(Br)cc1)c1nc2ccccc2[nH]1)c1ccco1	none
C=CCn1c(SCC(=O)OC)nc2sc3c(c2c1=O)CCN(C)C3	none
COc1ccc(NS(=O)(=O)c2ccc(OCC(=O)N3CCOCC3)cc2)cc1	IL1B NFkB inh 30.8
O=C(Nc1ccc2oc(-c3cccnc3)nc2c1)c1ccc(Br)o1	none
CCN1CCCC1Cn1cnc2c([nH]c3cccc(Cl)c32)c1=O (stereo unspecified)	IL1B NFkB inh 30.0 (no result: E-sel TNF inh)
CCSc1nnc(NC(=O)Cc2cccc(OC)c2)s1	IL1B NFkB inh 35.7
CC1Cc2ccccc2N1C(=O)c1cc2sccc2n1Cc1ccc(F)cc1 (stereo unspecified)	none (no result: HUVEC tox TNFa)
Cc1cc(C)n(-c2nc3ccccc3nc2N2CCOCC2)n1	none (no result: HUVEC tox IL1B, VCAM1 TNFa inh, IL1B NFkB inh, HUVEC tox TNFa, NFkB transloc pot)
CC(C)(C)c1nc2ccccc2[nH]1	NFkB transloc pot 48.0
CC(C)Sc1nc2ccccc2n1CC(N)=O	none (no result: HUVEC tox IL1B, IL1B NFkB inh, E-sel TNF inh, NFkB transloc pot)
Cc1ccc(C(C)C)c(OCCNC(=S)Nc2cccc3ccccc23)c1	none
COc1ccc(C(=O)C(CN2CCOCC2)c2ccccc2)cc1 (stereo unspecified)	VCAM1 TNFa inh 51.2
O=S1(=O)CCC(NC(=S)N2CCCCCC2)C1 (stereo unspecified)	E-sel TNF inh 69.9 (no result: HUVEC tox IL1B, VCAM1 TNFa inh, IL1B NFkB inh, HUVEC tox TNFa, NFkB transloc pot)
COc1ccc(OC)c(C2C(C(N)=O)=C(C)Nc3nc(CCCO)nn32)c1 (stereo unspecified)	none (no result: E-sel TNF inh)
CN=c1sc2ccccc2n1CC(O)COc1ccccc1 (stereo unspecified)	VCAM1 TNFa inh 75.0 (no result: E-sel TNF inh)
Cc1cc(C)c(N(C(=O)Cn2nnc3ccccc32)C(C(=O)NC(C)(C)C)c2ccsc2)c(C)c1 (stereo unspecified)	none
CCCN(CCC)S(=O)(=O)c1ccc(C(=O)N2CCCc3ccccc32)cc1	none
CCOc1ccc(-c2noc(CCCC(N)=O)n2)cc1OC	none
Cc1[nH]nc(SCC(=O)NCc2ccc(Cl)cc2)c1[N+](=O)[O-]	none (no result: HUVEC tox IL1B, VCAM1 TNFa inh, IL1B NFkB inh, HUVEC tox TNFa, NFkB transloc pot)
Cc1cc(C)n(-c2nc3ccccc3[nH]c2=O)n1	HUVEC tox IL1B 87
O=C(O)C1C2C=CC(C2)C1C(=O)NCCc1ccccc1 (stereo unspecified)	none
COc1cc(-c2noc(CCC(=O)Nc3cccnc3)n2)cc(OC)c1OC	E-sel TNF inh 62
COc1ccc(-c2nc(-c3ccc(NC(=O)c4ccc(Br)o4)cc3)no2)cc1OC	VCAM1 TNFa inh 76.0 (no result: E-sel TNF inh)
